# Source: PMC5540273 (PLoS ONE, 2017)
# System: AKT3
# Conditions: concentration: 1 μM, replicates: in singlicate; n = 1
# 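Further: KINOMEscan kinase panel screen.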
row,Compound,%Inh
1,Cc1cccc(-c2cc(-c3c[nH]nc3-c3ccccn3)ccn2)c1 [GW679395],0%
2,Cc1ccc(Oc2ccc(Nc3ncnc4cc[nH]c34)cc2C)cn1,0%
3,O=C1NC(=O)C(c2ccccc2)=C1Nc1cccc(O)c1 [SB-390534],0%
4,CCS(=O)(=O)c1ccc(OC)c(Nc2ncc(-c3ccc(F)cc3)o2)c1.Cl [GW591947],9%
5,Cl.c1ccc(Cn2cnc3cc(Nc4ncnc5ccccc45)ccc32)cc1 [GW272142],0%
6,CN(C)c1cc(-c2ccc3c(N)n[nH]c3c2)nc(N)n1 [GSK2219329],0%
7,Cc1nn2c(=O)cc(N3CCOCC3)nc2n1Cc1cccc(Cl)c1Cl [GSK2342769],0%
8,Nc1nc(-c2ccccc2F)c(-c2ccnc3ccccc23)s1 [GW560459],0%
9,COc1ccc(-n2cnc3c(N)ncnc32)cc1 [SKF-97236],11%
10,COc1cccc(C2=C(Nc3cccc(C(=O)O)c3)C(=O)NC2=O)c1 [SB-390770],0%
11,COc1cc2nccc(Nc3cccc(Oc4ccccc4)c3)c2cc1OC.Cl [GW284543],0%
12,CCCC(=O)Nc1n[nH]c2ncc(-c3cccc4ccccc34)cc12 [SB-642057],0%
13,CCc1nc(-c2cccc(C)c2)c(-c2ccncc2)s1,0%
14,O=C(Nc1ccc2c(c1)OCO2)NC1CCN(c2ccnc(NCc3ccc(F)cc3)n2)CC1 [GSK1379859],0%
15,Cc1ccc(-c2ccc3c(ccc4sc5c(c43)NC[C@@H](C)N=C5N(C)C)n2)cn1,0%
16,Cc1nc(N(C)[C@H]2CN(C(=O)CC#N)CC[C@H]2C)c2cc[nH]c2n1,3%
17,O=C(Nc1n[nH]c2nc(-c3ccccc3)c(Cl)cc12)C1CC1 [SB-734909],0%
18,COc1cccc(C2=C(N(C)c3ccccc3)C(=O)NC2=O)c1 [SB-334865],0%

row,Compound,%Inh
1,COc1ccc(-c2coc3ccc(-c4nnc(SCc5cccc(C#N)c5)o4)cc23)cc1,0%
2,O=C(NCCNc1ccnc(Nc2ccc(F)cc2)n1)Nc1ccc2c(c1)OCO2 [GSK1379882],0%
3,CCS(=O)c1ccc(-c2coc3ccc(-c4nnc(C)o4)cc23)cc1 (stereo not drawn),0%
4,Cc1cccc(-c2nc(Nc3ccc4c(cnn4C)c3)c3ccccc3n2)n1 [GW876731],20%
5,CCn1c(-c2nonc2N)nc2ccccc21 [SB-693162/GW549034],0%
6,CCC(=O)c1c(-c2ccccc2)c2cc(Cl)ccc2c(=O)n1Cc1cc(S(C)(=O)=O)n(CC(F)F)n1,0%
7,COc1cc2ncn(-c3cc(OCc4ccncc4Br)c(C(N)=O)s3)c2cc1OC [GW854278],0%
8,COC(=O)c1c(-c2ccccc2)c2cc(C)ccc2c(=O)n1Cc1ccccc1,0%
9,Cc1nnc(-c2ccc3ncn(-c4ccc(S(C)=O)cc4)c3c2)o1 (stereo not drawn),0%
10,COC(=O)c1c(-c2ccccc2)c2cc(Br)ccc2c(=O)n1Cc1ccc(S(C)(=O)=O)cc1,0%
11,CCC(=O)c1c(-c2ccccc2)c2cc(Cl)ccc2c(=O)n1Cc1cc(S(C)(=O)=O)n(CC(N)=O)n1,0%
12,COc1cc(Nc2ccnc3ccc(C(F)(F)F)cc23)cc(OC)c1OC [GW577382],0%
13,Cc1ccccc1COc1cc(-n2cnc3cc(Cl)ccc32)sc1C(N)=O [GW813349],6%
14,Nc1n[nH]c2ncc(-c3ccccc3)cc12 [SB-517081],0%
15,CC(C)(C)c1ccc(C(=O)Nc2cn3cc(-c4ccccc4)ccc3n2)cc1,0%
16,FC(F)(F)c1ccc(-c2ncn(CCCN3CCOCC3)c2-c2ccncc2)cc1 [SB-217780],28%
17,O=C(Nc1n[nH]c2nc(-c3ccccc3)c(Br)cc12)C1CC1 [SB-708998],0%
18,COC(=O)c1c(-c2ccccc2)c2cc(Br)ccc2c(=O)n1Cc1ccc(NC(=O)CCC(=O)O)cc1,0%
